Among the data in PubChem BioAssay (EPA / NIEHS) are outcome and AC50 values, retold here.

One may read the AC50 as the concentration giving half of the maximal activity seen.

For assay [1], the target named is rat Constitutive Nitric Oxide Synthase (CNOS), Nos1 (gene 24598) (UniProt P29476). The experiment in a line: NVS_ENZ_rCNOS: NovaScreen (NVS) Enzymatic Assay for rat Constitutive Nitric Oxide Synthase (CNOS) (AID 2283236). The method, boiled down: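 Enzyme activity in rat brain membrane preparation, read 1 h after dosing by filter-based radiometric scintillation counting. Primary screen in duplicate at 25 uM; actives (e.g., ≥30% inhibition) then run in concentration-response up to 50 uM.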

For assay [2], the target named is human Serotonin, 5-Hydroxytryptamine Receptor 5A (5HT5A), HTR5A (gene 3361) (UniProt P47898). The experiment in a line: NVS_GPCR_h5HT5A: NovaScreen (NVS) G Protein-Coupled Receptor Assay for human Serotonin, 5-Hydroxytryptamine Receptor 5A (5HT5A) (AID 2283251). The method, boiled down:
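Cell-free radioligand displacement binding on HEK293-derived membrane protein, 1 h incubation, filter-based scintillation counting. Primary screen in duplicate at 25 uM, actives followed in concentration series; loss of signal fitted versus DMSO.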

For assay [3], the target named is human Adrenergic, Alpha 2A Receptor (Adra2A), ADRA2A (gene 150) (UniProt P08913). The experiment in a line: NVS_GPCR_hAdra2A: NovaScreen (NVS) G Protein-Coupled Receptor Assay for human Adrenergic, Alpha 2A Receptor (Adra2A) (AID 2283257). The procedure, abridged:
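Radioligand filter-binding was run on HT29-derived membranes, cell-free, read by scintillation counting 1 h after dosing. Primary screening was in duplicate at 25 uM, with concentration series in follow-up. Loss of signal versus DMSO indicates displacement.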

Assay [4] addresses human Serotonin, 5-Hydroxytryptamine Receptor 7 (5HT7), HTR7 (gene 3363) (UniProt P34969). The experiment in a line: NVS_GPCR_h5HT7: NovaScreen (NVS) G Protein-Coupled Receptor Assay for human Serotonin, 5-Hydroxytryptamine Receptor 7 (5HT7) (AID 2283255).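 Further: hits reduce specific radioligand binding relative to DMSO.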 The procedure, abridged:
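Radioligand displacement on membranes from CHO cells expressing human 5HT7, 1 h incubation, filter-based scintillation counting. Primary screen used a single 25 uM concentration in duplicate; actives were followed up in concentration series.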

Assay [5] addresses human Adenosine A2a Receptor (AdoRA2a), ADORA2A (gene 135) (UniProt P29274). The experiment in a line: NVS_GPCR_hAdoRA2a: NovaScreen (NVS) G Protein-Coupled Receptor Assay for human Adenosine A2a Receptor (AdoRA2a) (AID 2283256). The procedure, abridged:
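Cell-free radioligand binding on membranes from HEK293 expressing the receptor; competitive displacement read 1.5 h after dosing by filter-based scintillation counting. Primary screen in duplicate at 25 uM; actives followed in concentration series, with DMSO as baseline.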

Assay [6] has as its system rat Monoamine Oxidase, MAO-A, Peripheral (MAOAP), gene 29253. Description: NVS_ENZ_rMAOAP: NovaScreen (NVS) Enzymatic Assay for rat Monoamine Oxidase, MAO-A, Peripheral (MAOAP) (AID 2283237). The procedure, abridged:
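Rat liver mitochondrial membranes served as the MAO-A source, with enzyme activity measured by radiometric scintillation counting 1.17 hours after dosing. Loss of signal was fitted against DMSO; primary screen used 25 uM in duplicate, follow-up used concentration series.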

In assay [7] the test system is rat Monoamine Oxidase, MAO-A, Central (MAOAC), gene 29253. Description: NVS_ENZ_rMAOAC: NovaScreen (NVS) Enzymatic Assay for rat Monoamine Oxidase, MAO-A, Central (MAOAC) (AID 2283243).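 Further: potency refers to inhibition seen as signal drop below DMSO baseline.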 The procedure, abridged:
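Rat brain tissue extract served as the cell-free enzyme source; activity was measured by radiometric scintillation counting 1.5 hours after compound addition. Loss of signal relative to DMSO baseline indicated inhibition; primary screen at 25 uM in duplicate.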

Assay [8] concerns the target sheep Cyclooxygenase-1 (Cox1), PTGS1 (gene 443551) (UniProt P05979). Description: NVS_ENZ_oCOX1: NovaScreen (NVS) Enzymatic Assay for sheep Cyclooxygenase-1 (Cox1) (AID 2283239).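 Further: actives reduce cyclooxygenase activity so potencies are for inhibitors.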 The procedure, abridged:
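Absorbance read-out of cyclooxygenase activity in a cell-free preparation from sheep seminal vesicles, taken 0.66 hour after dosing. Initial testing was in duplicate at 25 uM, and confirmatory testing was run in concentration series.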

Assay [9] deals with guinea pig Opioid, Kappa 1 Receptor (OpiateK), OPRK1 (gene 100135587) (UniProt P41144). The experiment in a line: NVS_GPCR_gOpiateK: NovaScreen (NVS) G Protein-Coupled Receptor Assay for guinea pig Opioid, Kappa 1 Receptor (OpiateK) (AID 2283252).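 Further: active means reduced radioligand binding relative to DMSO.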 The procedure, abridged: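 Signal is scintillation counts of filter-trapped radioligand bound to guinea pig cerebellar membrane receptor, measured 2 hours post-dosing. Activity is loss of binding versus DMSO, first at 25 uM in duplicate, then as concentration series for actives.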

Assay [10] concerns the target human Serotonin, 5-Hydroxytryptamine Receptor 6 (5HT6), HTR6 (gene 3362) (UniProt P50406). The experiment in a line: NVS_GPCR_h5HT6: NovaScreen (NVS) G Protein-Coupled Receptor Assay for human Serotonin, 5-Hydroxytryptamine Receptor 6 (5HT6) (AID 2283253). The method, boiled down: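 Radioligand binding to 5HT6 in HEK293-derived membranes, cell-free, 1 h after dosing; bound ligand measured by filter-based scintillation counting. Primary screen in duplicate at 25 uM; actives retested in concentration series.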

The subject of assay [11] is guinea pig Muscarinic, Peripheral (Mperiperal) Receptor, Non-selective Binding, gene 100379235. The experiment in a line: NVS_GPCR_gMPeripheral_NonSelective: NovaScreen (NVS) G Protein-Coupled Receptor Assay for guinea pig Muscarinic, Peripheral (Mperiperal) Receptor, Non-selective Binding (AID 2283250). The method, boiled down: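 Guinea pig bladder membranes, radioligand binding read 1 h after dosing by filter scintillation counting; loss of signal vs DMSO. Primary duplicate screen at 25 uM, then concentration-response up to 50 uM.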

Assay [12] deals with rat Catechol-O-Methyl Transferase (COMT), Comt (gene 24267) (UniProt P22734). Description: NVS_ENZ_rCOMT: NovaScreen (NVS) Enzymatic Assay for rat Catechol-O-Methyl Transferase (COMT) (AID 2283235). The method, boiled down:
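Cell-free enzyme activity with protein extracted from rat dorsal striatum, measured by HPLC with absorbance detection. Compounds screened at 25 uM in duplicate; actives then run in concentration-response up to 50 uM, loss of signal versus DMSO.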

In assay [13] the target is rat Monoamine Oxidase, MAO-B, Peripheral (MAOBP), Maob (gene 25750) (UniProt P19643). Description: NVS_ENZ_rMAOBP: NovaScreen (NVS) Enzymatic Assay for rat Monoamine Oxidase, MAO-B, Peripheral (MAOBP) (AID 2283242).
Assay [14] has as its target guinea pig Leukotriene D4 Receptor (LTD4), CYSLTR1 (gene 100135514) (UniProt Q2NNR5). Description: NVS_GPCR_gLTD4: NovaScreen (NVS) G Protein-Coupled Receptor Assay for guinea pig Leukotriene D4 Receptor (LTD4) (AID 2283248). The procedure, abridged:
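Radioligand displacement on guinea pig lung membranes, 1 h incubation, filtration and scintillation counting; DMSO as negative control. Duplicate 25 uM primary screen, then singleton concentration-response up to 50 uM.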

The target of assay [15] is human Adenosine A1 Receptor (AdoRA1), ADORA1 (gene 134) (UniProt P30542). The experiment in a line: NVS_GPCR_hAdoRA1: NovaScreen (NVS) G Protein-Coupled Receptor Assay for human Adenosine A1 Receptor (AdoRA1) (AID 2283254). The procedure, abridged: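 Each chemical is first tested twice at 25 uM, actives later in dilution series, against a radioligand bound to human cortex membranes; after 1 h, filter-retained counts are compared with DMSO controls, lower signal indicating displacement.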

Assay [16] has as its system bovine Angiotensin II Receptor Type 2 (AT2), gene 407157. The experiment in a line: NVS_GPCR_bAT2: NovaScreen (NVS) G Protein-Coupled Receptor Assay for bovine Angiotensin II Receptor Type 2 (AT2) (AID 2283240). The procedure, abridged: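 Radioligand displacement on bovine cerebellar membranes, 1 hour incubation, filter-based scintillation counting; loss of signal vs DMSO. Duplicate single-point screen at 25 uM, then concentration-response to 50 uM maximum.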

The nature of assay [17]: NVS_GPCR_bNPY_NonSelective: NovaScreen (NVS) G Protein-Coupled Receptor Assay for bovine Neuropeptide Y (NPY) Receptor, Non-selective Binding (AID 2283245). The procedure, abridged:
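Bovine hippocampal membranes incubated 1 hour with radioligand and test chemical. Bound ligand measured by filter-based scintillation counting. Single-concentration screen at 25 uM in duplicate, then concentration-response up to 50 uM.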

For assay [18], the target named is rat Monoamine Oxidase, MAO-B, Central (MAOBC), Maob (gene 25750) (UniProt P19643). The experiment in a line: NVS_ENZ_rMAOBC: NovaScreen (NVS) Enzymatic Assay for rat Monoamine Oxidase, MAO-B, Central (MAOBC) (AID 2283238). The method, boiled down: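 Compounds were first tested in duplicate at 25 uM against MAO-B from rat brain tissue; those passing the inhibition threshold were retested in concentration series up to 50 uM. Radiodetection by scintillation counting at 1.17 h, analysed against DMSO baseline.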

Assay [19] concerns guinea pig Leukotriene B4 Receptor (LTB4), gene 100379538. Description: NVS_GPCR_gLTB4: NovaScreen (NVS) G Protein-Coupled Receptor Assay for guinea pig Leukotriene B4 Receptor (LTB4) (AID 2283247). The method, boiled down: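 Radioligand displacement on guinea pig spleen membranes, filter-based scintillation counting 2 h after dosing. Primary duplicate single point at 25 uM; hits over threshold (e.g. 30% inhibition) run in concentration-response up to 50 uM, DMSO baseline.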

The structures appear in SMILES notation. “And” between values parts separate entries of the source, which are not always exact repeats. Equal entries are not always repeated. Inconclusive results are not listed. Some compounds were tested as several samples or in several runs, with calls that do not always agree. The source made the active and inactive calls. How the source made its calls: active means hit-call score of the fitted dose curve at least 0.9, where 1 is the maximum; inconclusive means response in the unintended direction; inactive means score below 0.9.

Sequence of rat Constitutive Nitric Oxide Synthase (CNOS), Nos1 (gene 24598) (P29476 whole entry, looked up): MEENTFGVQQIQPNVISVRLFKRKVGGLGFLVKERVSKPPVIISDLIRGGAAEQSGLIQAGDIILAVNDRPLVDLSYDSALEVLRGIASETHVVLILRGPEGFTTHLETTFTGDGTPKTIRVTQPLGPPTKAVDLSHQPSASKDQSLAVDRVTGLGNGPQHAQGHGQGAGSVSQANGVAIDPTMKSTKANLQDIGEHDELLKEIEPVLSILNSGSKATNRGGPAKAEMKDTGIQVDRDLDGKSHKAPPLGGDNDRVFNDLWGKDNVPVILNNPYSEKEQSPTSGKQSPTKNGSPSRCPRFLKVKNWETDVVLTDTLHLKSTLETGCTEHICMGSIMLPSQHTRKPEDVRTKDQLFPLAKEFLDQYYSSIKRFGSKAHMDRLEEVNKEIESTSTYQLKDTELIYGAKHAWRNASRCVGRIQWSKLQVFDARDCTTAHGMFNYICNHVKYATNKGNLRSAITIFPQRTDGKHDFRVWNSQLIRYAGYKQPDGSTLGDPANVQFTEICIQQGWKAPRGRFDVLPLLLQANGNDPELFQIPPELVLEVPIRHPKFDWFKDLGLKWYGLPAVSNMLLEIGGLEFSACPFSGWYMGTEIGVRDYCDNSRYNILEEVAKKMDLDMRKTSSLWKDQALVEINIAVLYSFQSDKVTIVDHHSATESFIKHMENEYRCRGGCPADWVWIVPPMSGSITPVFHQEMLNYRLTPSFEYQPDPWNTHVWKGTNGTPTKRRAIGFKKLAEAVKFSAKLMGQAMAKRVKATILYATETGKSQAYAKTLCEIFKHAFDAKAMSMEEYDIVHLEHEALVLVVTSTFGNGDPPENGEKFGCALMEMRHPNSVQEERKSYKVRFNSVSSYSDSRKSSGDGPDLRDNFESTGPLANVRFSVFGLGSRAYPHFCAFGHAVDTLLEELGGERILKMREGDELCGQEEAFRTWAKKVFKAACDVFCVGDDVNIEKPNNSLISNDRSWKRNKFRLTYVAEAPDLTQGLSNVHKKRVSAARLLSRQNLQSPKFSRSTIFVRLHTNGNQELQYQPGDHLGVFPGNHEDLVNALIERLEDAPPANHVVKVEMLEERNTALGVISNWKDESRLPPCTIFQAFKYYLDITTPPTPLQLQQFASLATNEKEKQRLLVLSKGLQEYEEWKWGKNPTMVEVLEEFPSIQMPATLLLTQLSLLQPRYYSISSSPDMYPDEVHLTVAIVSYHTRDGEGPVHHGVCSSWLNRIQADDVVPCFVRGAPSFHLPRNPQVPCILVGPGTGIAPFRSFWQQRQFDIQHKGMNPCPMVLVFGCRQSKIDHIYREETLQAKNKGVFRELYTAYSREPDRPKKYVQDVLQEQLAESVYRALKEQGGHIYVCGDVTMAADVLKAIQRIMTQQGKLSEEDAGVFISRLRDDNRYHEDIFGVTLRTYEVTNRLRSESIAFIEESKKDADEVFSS
Sequence of human Adenosine A1 Receptor (AdoRA1), ADORA1 (gene 134) (P30542 whole entry, looked up): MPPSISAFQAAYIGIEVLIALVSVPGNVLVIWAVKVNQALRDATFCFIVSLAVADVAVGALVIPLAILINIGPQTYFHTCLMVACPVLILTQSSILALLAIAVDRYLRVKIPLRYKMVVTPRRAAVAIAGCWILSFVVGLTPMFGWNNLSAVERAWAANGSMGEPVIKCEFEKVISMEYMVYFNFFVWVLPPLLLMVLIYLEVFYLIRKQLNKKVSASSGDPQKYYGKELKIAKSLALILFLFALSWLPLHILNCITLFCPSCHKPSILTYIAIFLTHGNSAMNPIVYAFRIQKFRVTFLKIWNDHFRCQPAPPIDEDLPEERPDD
Sequence of human Serotonin, 5-Hydroxytryptamine Receptor 7 (5HT7), HTR7 (gene 3363) (P34969 whole entry, looked up): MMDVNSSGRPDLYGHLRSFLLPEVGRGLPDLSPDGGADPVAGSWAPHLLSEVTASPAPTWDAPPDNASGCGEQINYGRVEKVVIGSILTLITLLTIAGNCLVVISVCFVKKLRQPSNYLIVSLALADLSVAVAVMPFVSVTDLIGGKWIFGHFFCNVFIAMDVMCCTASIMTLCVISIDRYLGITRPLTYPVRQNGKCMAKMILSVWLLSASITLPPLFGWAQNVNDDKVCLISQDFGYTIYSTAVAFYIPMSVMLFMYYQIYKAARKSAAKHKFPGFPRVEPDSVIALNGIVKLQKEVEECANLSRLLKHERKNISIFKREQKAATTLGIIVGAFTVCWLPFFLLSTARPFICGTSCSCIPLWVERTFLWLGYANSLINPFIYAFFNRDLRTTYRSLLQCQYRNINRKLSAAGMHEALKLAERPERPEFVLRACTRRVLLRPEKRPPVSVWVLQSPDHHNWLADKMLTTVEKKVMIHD
Sequence of human Adrenergic, Alpha 2A Receptor (Adra2A), ADRA2A (gene 150) (P08913 whole entry, looked up): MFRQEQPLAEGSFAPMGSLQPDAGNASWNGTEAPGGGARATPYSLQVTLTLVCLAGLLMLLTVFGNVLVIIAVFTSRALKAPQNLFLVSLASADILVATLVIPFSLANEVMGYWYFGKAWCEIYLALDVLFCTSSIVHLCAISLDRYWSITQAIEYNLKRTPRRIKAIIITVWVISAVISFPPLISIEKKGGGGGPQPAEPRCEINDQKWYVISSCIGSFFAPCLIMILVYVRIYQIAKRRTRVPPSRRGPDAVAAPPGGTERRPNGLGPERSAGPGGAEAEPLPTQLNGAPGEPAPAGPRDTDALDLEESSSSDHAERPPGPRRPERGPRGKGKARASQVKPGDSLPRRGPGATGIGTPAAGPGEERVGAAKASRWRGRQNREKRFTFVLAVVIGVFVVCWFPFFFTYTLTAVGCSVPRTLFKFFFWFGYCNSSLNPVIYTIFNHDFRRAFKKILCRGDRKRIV
Sequence of human Adenosine A2a Receptor (AdoRA2a), ADORA2A (gene 135) (P29274 whole entry, looked up): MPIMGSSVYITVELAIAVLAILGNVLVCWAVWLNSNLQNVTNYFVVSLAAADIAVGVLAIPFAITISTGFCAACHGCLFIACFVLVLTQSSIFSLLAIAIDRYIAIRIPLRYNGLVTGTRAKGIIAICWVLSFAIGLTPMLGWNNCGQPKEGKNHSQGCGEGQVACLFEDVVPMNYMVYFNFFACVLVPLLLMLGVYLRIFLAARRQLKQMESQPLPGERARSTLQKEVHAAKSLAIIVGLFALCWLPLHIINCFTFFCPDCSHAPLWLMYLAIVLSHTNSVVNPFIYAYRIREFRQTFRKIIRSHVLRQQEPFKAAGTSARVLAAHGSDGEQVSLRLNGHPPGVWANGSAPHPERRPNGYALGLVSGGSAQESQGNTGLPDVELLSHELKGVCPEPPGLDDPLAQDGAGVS
Sequence of human Serotonin, 5-Hydroxytryptamine Receptor 5A (5HT5A), HTR5A (gene 3361) (P47898 whole entry, looked up): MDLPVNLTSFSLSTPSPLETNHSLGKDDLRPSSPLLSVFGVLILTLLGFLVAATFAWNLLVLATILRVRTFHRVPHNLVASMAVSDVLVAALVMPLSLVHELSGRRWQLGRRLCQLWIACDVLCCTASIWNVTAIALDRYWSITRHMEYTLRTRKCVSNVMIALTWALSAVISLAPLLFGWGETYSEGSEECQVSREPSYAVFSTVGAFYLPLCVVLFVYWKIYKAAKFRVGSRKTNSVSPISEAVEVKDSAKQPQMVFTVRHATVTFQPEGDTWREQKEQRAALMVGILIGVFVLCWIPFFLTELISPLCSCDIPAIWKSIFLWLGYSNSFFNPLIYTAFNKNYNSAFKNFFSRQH
Sequence of sheep Cyclooxygenase-1 (Cox1), PTGS1 (gene 443551) (P05979 whole entry, looked up): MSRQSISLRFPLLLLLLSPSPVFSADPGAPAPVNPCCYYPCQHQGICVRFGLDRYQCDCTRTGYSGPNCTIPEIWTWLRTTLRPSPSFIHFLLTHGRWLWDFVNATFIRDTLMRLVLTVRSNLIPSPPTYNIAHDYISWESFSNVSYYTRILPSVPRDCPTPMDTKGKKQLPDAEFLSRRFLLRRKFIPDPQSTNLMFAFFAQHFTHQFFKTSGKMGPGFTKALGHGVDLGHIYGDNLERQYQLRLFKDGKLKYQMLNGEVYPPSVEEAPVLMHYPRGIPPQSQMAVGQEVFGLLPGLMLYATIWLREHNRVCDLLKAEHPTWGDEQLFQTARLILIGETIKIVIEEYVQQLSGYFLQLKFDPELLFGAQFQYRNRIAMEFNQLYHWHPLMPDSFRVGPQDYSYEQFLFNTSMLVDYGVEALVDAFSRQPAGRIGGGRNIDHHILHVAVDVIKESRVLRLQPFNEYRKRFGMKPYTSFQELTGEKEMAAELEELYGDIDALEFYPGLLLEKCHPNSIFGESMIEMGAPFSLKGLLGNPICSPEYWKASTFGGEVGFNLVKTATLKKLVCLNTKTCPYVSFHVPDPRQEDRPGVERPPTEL
Sequence of guinea pig Leukotriene D4 Receptor (LTD4), CYSLTR1 (gene 100135514) (Q2NNR5 whole entry, looked up): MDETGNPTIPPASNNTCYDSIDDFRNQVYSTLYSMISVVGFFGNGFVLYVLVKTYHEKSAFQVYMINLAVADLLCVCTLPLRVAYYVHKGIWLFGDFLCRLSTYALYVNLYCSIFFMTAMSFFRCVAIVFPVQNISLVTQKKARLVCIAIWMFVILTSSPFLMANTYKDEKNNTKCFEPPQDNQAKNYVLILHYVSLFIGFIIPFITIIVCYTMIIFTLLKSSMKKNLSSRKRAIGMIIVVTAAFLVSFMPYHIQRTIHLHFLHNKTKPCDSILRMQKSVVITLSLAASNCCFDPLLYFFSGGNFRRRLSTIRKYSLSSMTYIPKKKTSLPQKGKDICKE
Sequence of rat Monoamine Oxidase, MAO-B, Peripheral (MAOBP), Maob (gene 25750) (P19643 whole entry, looked up): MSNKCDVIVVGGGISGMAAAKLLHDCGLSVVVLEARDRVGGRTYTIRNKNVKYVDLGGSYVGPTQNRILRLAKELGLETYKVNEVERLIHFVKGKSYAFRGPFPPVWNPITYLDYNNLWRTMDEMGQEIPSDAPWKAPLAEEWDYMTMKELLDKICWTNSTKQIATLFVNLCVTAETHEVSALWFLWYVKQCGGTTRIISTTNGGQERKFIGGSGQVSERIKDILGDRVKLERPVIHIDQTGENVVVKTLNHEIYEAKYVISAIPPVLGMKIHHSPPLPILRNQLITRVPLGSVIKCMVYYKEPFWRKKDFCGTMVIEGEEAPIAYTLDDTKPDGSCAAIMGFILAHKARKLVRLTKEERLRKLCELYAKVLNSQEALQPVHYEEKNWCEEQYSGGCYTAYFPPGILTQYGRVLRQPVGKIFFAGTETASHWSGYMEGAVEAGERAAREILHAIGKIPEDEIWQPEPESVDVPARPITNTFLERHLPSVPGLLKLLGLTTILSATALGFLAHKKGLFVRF

In the case of `COc1cc(OC)nc(NC(=O)NS(=O)(=O)c2cc(NC=O)ccc2C(=O)N(C)C)n1`, the outcome in assay [1] was inactive.
With `CCC(C)(NC(=O)c1cc(Cl)c(C)c(Cl)c1)C(=O)CCl` (stereo unspecified), the call in assay [2] was inactive.
As for `CNC(=O)Oc1ccccc1OC(C)C`, in assay [1], the outcome was inactive.
With `OCCOc1ccccc1`, in [3], the compound was classed as inactive.
On to `CC1(C)C(C=C(Cl)Cl)C1C(=O)OC(C#N)c1ccc(F)c(Oc2ccccc2)c1` (stereo unspecified), for which the outcome in [4] was inactive.
With `ClC1C(Cl)C(Cl)C(Cl)C(Cl)C1Cl` (stereo unspecified), the AC50 in assay [5] was 15.6 µM (active).
Regarding `CNC(=O)Oc1cccc(N=CN(C)C)c1`, the compound was classed as inactive in assay [6] and in assay [7].
Consider `CCCN(CCC)c1c([N+](=O)[O-])cc(C(F)(F)F)cc1[N+](=O)[O-]`, for which the AC50 was 12.8 µM (active) in assay [8] and 6.21 µM (active) in [2]. Also, the call in [3] was inactive.
On to `CCOCN(C(=O)CCl)c1c(C)cccc1CC`, for which the call in assay [9] and in [10] was inactive.
As for `[2H]C1([2H])[n+]2ccccc2-c2cccc[n+]2C1([2H])[2H]`, the compound was called inactive in assay [1] and in assay [11].
For the compound `O=C(O)COc1ccc(Cl)cc1Cl`, the result in assay [12] was inactive.
For `Oc1ccc(Cl)cc1Cc1ccccc1`, the AC50 in assay [6] is 38.2 µM (active); in assay [8], 36.2 µM (active) and 38.3 µM (active); in assay [13], 13.6 µM (active); in assay [7] it was 17.3 µM (active) and 25.2 µM (active); in [14], 6.93 µM (active); in [2], 25.2 µM (active) [middle of 6 runs]. For the same compound, the AC50 in [15] was 16.1 µM (active) [middle of 6 runs]; in assay [4], 20.8 µM (active) [middle of 5 runs]; in [5], 25.2 µM (active) and 15.1 µM (active). Further, the compound was classed as inactive in [6], in [7] and in assay [14].
As for `CC[C@H](C)[C@H]1O[C@]2(C=C[C@@H]1C)C[C@@H]1C[C@@H](C/C=C(\C)[C@@H](O[C@H]3C[C@H](OC)[C@@H](O[C@H]4C[C@H](OC)[C@@H](O)[C@H](C)O4)[C@H](C)O3)[C@@H](C)/C=C/C=C3\CO[C@@H]4[C@H](O)C(C)=C[C@@H](C(=O)O1)[C@]34O)O2` (tested in a mixture with another compound), the compound was called inactive in assay [16] and in assay [17]. Further, the figures for the AC50 in assay [14], in [2] and in [4] were 25 µM (active), 3.1 µM (active) and 6.77 µM (active), respectively.
Turning to `COP(=O)(OC)OC=C(Cl)Cl`, in assay [8], the call was inactive.
With `O=S1OCC2C(CO1)C1(Cl)C(Cl)=C(Cl)C2(Cl)C1(Cl)Cl` (stereo unspecified), in assay [2], the compound was called inactive.
Turning to `COP(=S)(OC)Oc1ccc([N+](=O)[O-])cc1`, the compound was called inactive in [18]. The AC50 in assay [19] was 10.5 µM (active).
In the case of `COC(=O)c1ccccc1CS(=O)(=O)NC(=O)Nc1nc(OC)cc(OC)n1`, in [7], the AC50 is 25 µM (active).
Turning to `CCc1ccc(C(=O)NN(C(=O)c2cc(C)cc(C)c2)C(C)(C)C)cc1`, the outcome in assay [11] was inactive.
For the compound `Oc1cc(Cl)ccc1Oc1ccc(Cl)cc1Cl`, the compound was classed as inactive in assay [6], in assay [8], in [13] and in assay [4]. Further, in assay [7], the AC50 is 38.9 µM (active).
In the case of `CCOc1nc(NC)nc(NC(=O)NS(=O)(=O)c2ccccc2C(=O)OC)n1`, the outcome in [3] was inactive.
`N#Cc1c(Cl)c(Cl)c(Cl)c(C#N)c1Cl`: the compound was classed as inactive in assay [10].
